Screening data deposited in PubChem by National Center for Advancing Translational Sciences (NCATS).
This is a sample that favours compounds with a hit; in the whole collection about 7.2% have one here.
SNCA viab count: cell viability loss counter-screen; HEK-293-SNCA-luc viability, GF-AFC fluorescence, 24 h; Potency, µM (series often up to 57.1 µM), actives largely listed as cytotoxic; hit rate 0.12% among 150,000; AID 1671193; also: nearly all actives have a fitted effect of over 30% in size
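HEK-293-SNCA-luc cells (1500/well) plated 24 h, then exposed 24 h to a dilution series; GF-AFC added 30 min at 37C, fluorescence 405/540 nm; normalised to medium-only and DMSO wells, Hill fit.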
HEK293 tox: kills HEK 293 cells; HEK 293 viability, ATP luminescence (CellTiter-Glo), 48-72 h; Potency, µM (highest dose often 115 µM), usual class: inhibitors; hit rate 6.6% among 94,000; also: nearly all actives have a fitted effect of over 60% in size
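ATP-coupled CellTiter-Glo luminescence served as viability read-out, recorded 10 min after reagent addition at room temperature. HEK 293 cells, 250 cells/well, had been incubated with pintool-transferred compound for 48 or 72 hr at 37 degree Celsius.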
hNpr1 antagonist: human Npr1 receptor antagonism | P16066 | HEK293 hNpr1 GloSensor cGMP, ANP-stimulated luminescence | Potency, µM (titrated, usually from 46.3 µM), usual class: inhibitors | hit rate 1.6% among 76,000 | AID 1347048; calls by dose curve; also: nearly all actives have a fitted effect of over 60% in size
Target sequence (P16066 whole entry, looked up): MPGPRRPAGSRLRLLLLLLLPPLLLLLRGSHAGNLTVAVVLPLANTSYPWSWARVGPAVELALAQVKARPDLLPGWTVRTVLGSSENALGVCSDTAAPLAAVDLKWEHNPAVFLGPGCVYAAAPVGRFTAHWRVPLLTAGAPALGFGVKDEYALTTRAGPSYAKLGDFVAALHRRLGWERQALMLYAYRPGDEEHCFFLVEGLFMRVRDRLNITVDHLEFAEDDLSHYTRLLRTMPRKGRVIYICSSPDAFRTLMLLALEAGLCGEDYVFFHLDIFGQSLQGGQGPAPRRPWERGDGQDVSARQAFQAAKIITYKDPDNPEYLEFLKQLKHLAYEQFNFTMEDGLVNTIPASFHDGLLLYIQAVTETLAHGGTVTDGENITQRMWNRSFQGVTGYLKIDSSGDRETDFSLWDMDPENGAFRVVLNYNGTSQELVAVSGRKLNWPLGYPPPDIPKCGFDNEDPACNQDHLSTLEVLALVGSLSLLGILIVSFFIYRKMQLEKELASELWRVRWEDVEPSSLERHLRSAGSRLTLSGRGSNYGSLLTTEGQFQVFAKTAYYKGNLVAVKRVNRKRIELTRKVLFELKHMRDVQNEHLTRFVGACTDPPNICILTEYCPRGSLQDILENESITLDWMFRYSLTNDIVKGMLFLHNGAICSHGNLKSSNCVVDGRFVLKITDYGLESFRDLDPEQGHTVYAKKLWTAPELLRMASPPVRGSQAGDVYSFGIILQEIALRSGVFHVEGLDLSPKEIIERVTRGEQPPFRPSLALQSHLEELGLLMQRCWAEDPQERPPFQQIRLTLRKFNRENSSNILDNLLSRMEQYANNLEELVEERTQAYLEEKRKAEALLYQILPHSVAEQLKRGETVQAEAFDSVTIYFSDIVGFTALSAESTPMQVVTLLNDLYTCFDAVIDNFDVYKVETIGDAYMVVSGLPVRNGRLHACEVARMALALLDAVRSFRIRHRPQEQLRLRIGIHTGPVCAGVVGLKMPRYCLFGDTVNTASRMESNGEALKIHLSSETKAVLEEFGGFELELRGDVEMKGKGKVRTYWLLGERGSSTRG
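HEK293 cells stably expressing human Npr1 and cGMP GloSensor pGS-40F, loaded 2 h with 2% GloSensor reagent, given compound 30 min at room temperature. Luminescence read before and 20 min after 0.1 nM hNppA.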
Luciferase inh: blocks purified firefly luciferase enzyme activity; P08659; purified P. pyralis luciferase, luminescence, biochemical; Potency, µM (series often up to 115 µM), actives largely listed as inhibitors; hit rate 2.5% among 76,000; AID 1347043; also: nearly all actives have a fitted effect of over 65% in size
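Inhibitors were tested against purified firefly luciferase in a biochemical, low-substrate format (both substrates at 10uM) and luminescence measured with a CCD imager.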
SNCA expr inh: inhibitors of alpha-synuclein (SNCA) gene expression; HEK-293 SNCA-luciferase knock-in, luminescence, 24 h; hit rate 0.17% among 140,000; Potency, µM (highest dose often 57.2 µM), hits mostly inhibitors; AID 1671194; also: nearly all actives have a fitted effect of over 45% in size
NIH3T3 tox: kills NIH 3T3 cells | NIH 3T3 viability, CellTiter-Glo ATP luminescence, 48-72 h | Potency, µM (highest dose often 96.7 µM), hits mostly inhibitors | hit rate 4.3% among 94,000; also: nearly all actives have a fitted effect of over 55% in size
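ATP-dependent luminescence (CellTiter-Glo) served as the viability signal for NIH 3T3 cells treated with compound for 48 or 72 hr at 37 °C.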
NPR1 antag cnf: confirmation of human Npr1 natriuretic peptide receptor antagonists; shares compounds with hNpr1 antagonist; HEK293 hNpr1 cGMP GloSensor luminescence, ANP-stimulated; Potency, µM (highest dose often 57.6 µM), usual class: inhibitors; hit rate 76% among 1,400; AID 1347044; calls by dose curve; also: nearly all actives have a fitted effect of over 70% in size
Npr2 selectivity: hNpr2 antagonism, selectivity versus Npr1; hit rate 67% among 1,400; shares compounds with hNpr1 antagonist; HEK293 hNpr2 GloSensor cGMP luminescence, CNP-stimulated; Potency, µM (titrated, usually from 57.6 µM), hits mostly inhibitors; calls by dose curve; also: nearly all actives have a fitted effect of over 70% in size
FLuc counter: counter-screen for Npr1 antagonists: firefly luciferase inhibitors; shares compounds with hNpr1 antagonist; hit rate 0.7% among 1,400; purified FLuc enzyme, luminescence, Km substrate; AID 1347047; Potency, µM (doses to about 57.6 µM), usual class: inhibitors
GloSensor cGMP: counter-screen for Npr1 antagonists: GloSensor control cell line | HEK293 GloSensor cGMP, SNP-stimulated, luminescence | Potency, µM (highest dose often 57.6 µM), most hits filed as inhibitors | hit rate 69% among 1,400 | shares compounds with hNpr1 antagonist | AID 1347051; calls by dose curve; also: nearly all actives have a fitted effect of over 70% in size
A number is an active result; 0 = inactive; ? = inconclusive; - = not tested or not shown; [ ] = remark or other dose. Unless noted, calls follow the shape of the dose curve; as a rule, active = well fitted curve in the direction sought with a large enough effect; inconclusive = small, poorly fitted or top-dose-only effect, or another doubt; inactive = no such curve, though single readings can be large; an effect the other way counts as inactive or inconclusive.

SMILES | SNCA viab count | HEK293 tox | hNpr1 antagonist | Luciferase inh | SNCA expr inh | NIH3T3 tox | NPR1 antag cnf | Npr2 selectivity | FLuc counter | GloSensor cGMP
CC(=O)NCC(=O)NCc1nnc2ccc(-c3ccc(C)c(C)c3)nn12 | 0 | 0 | 0 | 0 | 0 | 0 | - | - | - | -
CCC(=O)N1CCC2(CC1)CC(N(CC)CC)CCO2 (configuration not stated) | 0 | 0 | 0 | 0 | 0 | 0 | - | - | - | -
C=CCOC(=O)C1=C(C)N=C2SC=C(CC(=O)N3CCCC3)N2C1c1cc(OC)cc(OC)c1 (configuration not stated) | 0 | ? | 10µM | 0 | 0 | 0 | 17.2µM | 15.3µM | 0 | 0
O=C(Nc1ccc(Oc2ccccc2)cc1)O[C@@H]1CO[C@H]2[C@@H]1OC[C@@H]2n1nnnc1SC1CCCC1 | 0 | 25µM | 10µM | 0 | 0 | ? | 17µM | 17µM | 0 | 14µM
COc1ccc(NC(=O)N[C@H]2CO[C@H]3[C@@H]2OC[C@H]3OC(=O)Nc2ccc(Oc3ccccc3)cc2)cc1 | 0 | 18µM | 13µM | 0 | 0 | ? | 14µM | 17µM | 0 | 12µM
O=C(NCCCn1ccnc1)C1CCCN(c2nc(-c3ccccc3)nc3c2CCC3)C1 (configuration not stated) | ? | ? | 0 | 0 | 0 | ? | - | - | - | -
COc1ccc(C(=O)Nc2ccc(-c3noc([C@@H]4CCCN4Cc4ccc(OC(F)(F)F)cc4)n3)cn2)cc1 | 0 | ? | 11µM | 0 | 0 | ? | 12µM | 11µM | 0 | 11µM
CN1CC(=O)N(C2CCCNC2)Cc2c1ncnc2N1CCCC(O)C1 (configuration not stated) | 0 | 0 | - | - | 0 | 0 | - | - | - | -
COc1ccc(OC)c(S(=O)(=O)N[C@H]2CO[C@H]3[C@@H]2OC[C@H]3OC(=O)Nc2cccc(C(F)(F)F)c2)c1 | ? | ? | 13µM | 0 | ? | ? | 27µM | 22µM | 0 | 27µM
CCC(O)C(=O)N1CCc2onc(-c3ccc(-c4ccccc4)cc3)c2C1 (configuration not stated) | ? | ? | 11µM | 0 | 0 | ? | 24µM | 24µM | ? | 24µM
Cc1cc(F)ccc1NC(=O)C1CCN(C(=O)c2ncn3c2COC(c2ccc(F)cc2)C3)CC1 (configuration not stated) | 0 | 0 | 0 | ? | 0 | 0 | - | - | - | -
COc1ccc(C(=O)Nc2ccc(-c3noc([C@@H]4CCCN4Cc4ccc(C(F)(F)F)cc4)n3)cn2)cc1 | 0 | ? | 11µM | 0 | 0 | ? | 11µM | 14µM | 0 | 9.7µM
CC(C)c1ccc(NC(=O)N[C@H]2CO[C@H]3[C@@H]2OC[C@H]3OC(=O)Nc2ccc(Oc3ccccc3)cc2)cc1 | 0 | ? | ? | 0 | 0 | ? | 19µM | 19µM | 0 | 19µM
O=C(C[C@H]1NC(=O)c2ccccc2NC1=O)Nc1cccc2ncccc12 | 0 | 0 | 0 | 0 | 0 | 0 | - | - | - | -
COc1ccc2nc3n(c2c1)[C@@H](CNCc1ccc(C(F)(F)F)cc1)COC3 | 0 | ? | 35µM | 0 | 0 | ? | 31µM | 35µM | 0 | 28µM
COc1cccc(C(O)c2nc(C(=O)NCc3ccccc3)c(C)o2)c1 (configuration not stated) | 0 | ? | 0 | 0 | 0 | 0 | - | - | - | -
CS(=O)(=O)N1CCCN(C(=O)Nc2ccccc2)CCNC(=O)CC1c1ccccc1 (configuration not stated) | 0 | 0 | 0 | 0 | 0 | 0 | - | - | - | -
CC1(C)[C@H](Cc2cc(CN3CCN(c4ccccc4)CC3)on2)C[C@@H]1NC(=O)Nc1ccc(F)cc1 | 0 | ? | 13µM | 0 | ? | ? | 19µM | 22µM | 0 | 19µM
Cc1ccc2c(c1)nc1n2[C@@H](CNCc2ccccc2)COC1 | 0 | ? | ? | 0 | 0 | 112µM | 35µM | ? | 0 | ?
O=Cc1cccc(-c2ccc(OC(F)(F)F)cc2)c1 | 0 | 0 | - | - | 0 | ? | - | - | - | -
c1ccc(-c2cc3c(cn2)NCCN(Cc2ccccn2)C3)cc1 | 0 | ? | 0 | 0 | 0 | 0 | - | - | - | -
COC(=O)c1ccc2nc(C[C@@H]3C[C@@H](C(C)C)[C@H](CNC(=O)COCC(=O)O)C=C3C)[nH]c2c1 | 0 | 0 | 0 | 0 | 0 | 0 | - | - | - | -
CC1(C)[C@H](Cc2cc(-c3ccc(F)cc3)on2)C[C@@H]1NS(C)(=O)=O | 0 | 71µM | ? | ? | 0 | ? | 40µM | 40µM | 0 | 35µM
COc1cc(-c2cc(C)c3c(OC)ccc(OC)c3n2)cc2c1OCCNC2 | 0 | ? | ? | 0 | 0 | 20µM | ? | ? | 0 | 0
COc1ccc(NC(=O)O[C@@H]2CO[C@H]3[C@@H]2OC[C@@H]3NC(=S)Nc2ccc(Cl)cc2)cc1 | 0 | 45µM | 13µM | 0 | 0 | ? | 24µM | ? | 0 | 24µM
SMILES | SNCA viab count | HEK293 tox | hNpr1 antagonist | Luciferase inh | SNCA expr inh | NIH3T3 tox | NPR1 antag cnf | Npr2 selectivity | FLuc counter | GloSensor cGMP
COc1ccc2nc3n(c2c1)[C@@H](CNS(=O)(=O)c1ccc(F)cc1)COC3 | 0 | 0 | 0 | 0 | 0 | ? | - | - | - | -
COc1ccc(NC(=O)c2cccc3c2CCN3C(=O)c2ccc(F)cc2)cc1 | 0 | 0 | 0 | 0 | 0 | 0 | - | - | - | -
COc1ccc(C(=O)N[C@H]2CO[C@H]3[C@@H]2OC[C@H]3OC(=O)Nc2ccccc2)cc1 | ? | 63µM | 32µM | 0 | 0 | ? | 40µM | 35µM | 0 | 35µM
COc1ccc(C(=O)NCCC2CCN(C(=O)Nc3ccc(C)cc3)CC2)cc1 | 0 | 0 | 0 | ? | 0 | 0 | - | - | - | -
O=C(NCc1ccccc1)c1nc2c(o1)CCN(Cc1ccc(F)c(Cl)c1)CC2 | 0 | ? | 22.4µM | 0 | 0 | 44.7µM | 28µM | 28µM | 0 | 19.8µM
c1ccc(Nc2cc3c(cn2)NCCN(Cc2ccccn2)C3)cc1 | 0 | ? | 0 | 0 | 0 | 0 | - | - | - | -
Cc1cnc(C(=O)N2CCC(c3noc(-c4ccncc4)n3)C2)cn1 (configuration not stated) | 0 | 0 | 0 | 0 | 0 | 0 | - | - | - | -
CCCOCCCNC(=O)c1c(C)noc1-c1ccc2c(c1)OCO2 | 0 | 0 | 0 | 0 | 0 | 0 | - | - | - | -
